Screening results: PubChem BioAssay, Broad Institute
In the library only some 2.2% were active in any assay of this set; here they are far more common.
CSC inhib = blocks cancer stem cells | inhibition, % at 7.5 µM | hit rate 1.1% among 300,000 | cancer stem cell-like cells viability, luminescence | AID 2717; in the data active = inhibition above about 75%; inconclusive = no clear call, values can overlap the other calls; tested in HMLE shEcad cells
Calb FLC = C. albicans growth modulation with fluconazole. AID 1979. C. albicans CaCi-2 (fluconazole-resistant clinical isolate) + fluconazole, Alamar Blue growth, 48 h. hit rate 0.57% among 300,000. growth inhibition, % (test concentration not listed);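 active = growth inhibition above about 58% in most replicates, limit read from the data, passing the limit was not always enough; inconclusive = exactly half the replicates above a set limit; inactive = most replicates below a set limit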;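 note: all wells also contain fluconazole at 8 µg/ml as a sub-toxic cotreatment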
Beta cell apopt = beta cell apoptosis inhibition | AID 435005 | INS-1E cytokine-induced death, ATP luminescence, 48 h; percent of positive-control rescue, neutral wells zero | hit rate 0.8% among 300,000 | protection from apoptosis, % (no concentration beside the values);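 active = Every replicate reaches about 75%, or at least half do and their mean reaches it too, limit read from the data; inconclusive = At least half of replicates reach the limit but their mean does not; inactive = Under half of replicates reach the limit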;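 note: higher means more ATP so stronger rescue from cytokine killing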
Shn3 3UTR inh = inhibitors of Schnurri-3 3'UTR reporter in osteoblasts; Clone20 osteoblast Shn3 3'UTR firefly luciferase, 24 h; inhibition, % at 12.5 µM; hit rate 0.52% among 360,000;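 active = mean inhibition of at least 75% with every replicate also reaching 75%; inconclusive = mean inhibition at least 75% but some replicate below; inactive = mean inhibition below 75%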
PfHsp90 yeast 2 = inhibits growth of yeast expressing Plasmodium falciparum Hsp90. S. cerevisiae expressing PfHsp90, BacTiter-Glo ATP, 48 h; yeast lacking PDR1 and PDR3 efflux regulators. inhibition, % at 9.4 µM. hit rate 0.32% among 310,000;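 active = every replicate shows inhibition above about 80%, whatever the replicate mean, limit read from the data; inconclusive = mean inhibition reaches the set limit but some replicate falls short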
Each line names hits and unclear results; the compound was inactive in the other large screens.

COc1ccc(CCNc2c(C)c(C)nc3ncnn23)cc1	Beta cell apopt 100.5, Shn3 3UTR inh 80.8 (no result: CSC inhib)
CCCOc1ccc(-c2nc(C#N)c(NCCCn3ccnc3)o2)cc1	none
CC(C)[C@H](NS(=O)(=O)c1cccc(Cl)c1)C(=O)OCC(=O)NC(=O)CN1CCCC1=O	none (no result: Calb FLC, PfHsp90 yeast 2)
CNc1nc(N)c([N+](=O)[O-])c(Nc2cccc(Cl)c2)n1	none (no result: PfHsp90 yeast 2)
CC(C(N)=O)N1C(=O)NC2(CCCc3ccccc32)C1=O (stereo not given)	none
S=C(NCc1ccccc1)Nc1cccc2cnccc12	none
O=[N+]([O-])c1cc(Cl)cc(/C=N/NC(=S)Nc2ccc(S(=O)(=O)N3CCOCC3)cc2)c1O	Calb FLC 108.6
CCc1ccc(C(C(=O)NCc2ccc(F)cc2)N(C(=O)c2csnn2)C2CC2)cc1 (stereo not given)	none
CC(C)(C)OC(=O)NCc1ccc(NC(=O)c2nc[nH]c2C(=O)NCCCNC(=O)c2[nH]cnc2C(=O)Nc2ccc(CNC(=O)OC(C)(C)C)cc2)cc1	CSC inhib 114 (no result: Calb FLC)
COc1cccc(CNS(=O)(=O)c2ccccc2Br)c1OC	none (no result: CSC inhib, Calb FLC, Beta cell apopt)
CC(=O)N1CCN(c2ccc(OC[C@H]3CO[C@](Cn4ccnc4)(c4ccc(Cl)cc4Cl)O3)cc2)CC1	PfHsp90 yeast 2 104.4 (no result: Calb FLC)
O=C(NNC(=S)NC(=O)c1cccnc1)c1ccc(Cl)cc1	none
Cc1ccc(NC(=O)Cn2c(O)c(N=NC(=O)c3cc4ccccc4cc3O)c3ccccc32)cc1	CSC inhib 98.5, Beta cell apopt 102.5 (no result: Calb FLC)
COc1ccc(C(CCN2CCCCC2)c2c(OC)cc(OC)c3c(-c4ccccc4)cc(=O)oc23)cc1 (stereo not given)	Beta cell apopt 86.3
Cc1noc2ncnc(N3CCCC3)c12	none
CC(=O)NC12CC3CC(C1)CC(C(=O)N1CCN(S(=O)(=O)c4ccc(C(C)C)cc4)CC1)(C3)C2	none
NC(N)=NC(N)=Nc1ccc(SC(F)(F)F)cc1	Beta cell apopt 116
CN(C)c1ccc(N2C(=NC(=O)c3ccccc3)SC3CS(=O)(=O)CC32)cc1 (stereo not given)	none
NS(=O)(=O)c1ccc(-c2c(-c3ccccc3)sc3ccccc23)cc1	none (no result: Calb FLC)
CCN(CC)CCNCc1ccc(-c2ccc(Cl)cc2)o1	CSC inhib 78.8
O=C(CC[C@H]1O[C@@H](n2ccc(=O)[nH]c2=O)[C@H](O)[C@@H]1O)NCCCc1ccccc1	none (no result: CSC inhib, Calb FLC, Beta cell apopt, PfHsp90 yeast 2)
O=C1C=C(NCc2ccccc2)c2ccccc2C1=O	Calb FLC 99.1 (no result: CSC inhib, Beta cell apopt)
Cc1oc2c(c1C(=O)c1ccc(Cl)cc1)C(=O)C(=O)c1ccccc1-2	Shn3 3UTR inh 92.5 (no result: CSC inhib, Beta cell apopt, PfHsp90 yeast 2)
C=CCNC(=O)c1c(CS(=O)(=O)c2ccccc2)noc1C(=O)NCc1ccccc1	none (no result: Calb FLC)
C[C@@H](C[C@@H](O)[C@H](O)C(C)(C)O)[C@@H]1CC[C@]2(C)C3=CC[C@H]4C(C)(C)C(=O)CC[C@]4(C)[C@H]3CC[C@@]12C	Shn3 3UTR inh 92 (no result: Beta cell apopt)
Cc1ccc2nc(C)cc(C(=O)N3CCCC(CO)(Cc4ccccc4C)C3)c2c1 (stereo not given)	none
CCc1cccc2c(C(=O)CN3C(=O)NC(C)(c4cccc5ccccc45)C3=O)c[nH]c12 (stereo not given)	CSC inhib 104 (no result: PfHsp90 yeast 2)
CCCn1c(=O)[nH]c(=O)c2c1nc(-c1cccs1)n2CCOC	none
CC(=O)C(C)n1c(CN(C)Cc2ccccc2)nc2c1c(=O)n(C)c(=O)n2C (stereo not given)	none
COc1ccc(OCC(O)Cn2cnc(-c3ccc(Br)cc3)c2)cc1 (stereo not given)	none
COc1ccc(Cc2nnc(SC(C)C(=O)Nc3ccc(F)cc3Cl)o2)cc1 (stereo not given)	none (no result: PfHsp90 yeast 2)
O=C(/C=C/c1ccco1)Oc1cc(Br)cc(/C=N/NC(=O)c2ccccc2O)c1	Calb FLC 90, Shn3 3UTR inh 94
CCCNC(=O)c1ccc2c(=O)c(O)c(-c3ccc(C)cc3)[nH]c2c1	Beta cell apopt 82
CC1=NN(c2cccc(C(=O)O)c2)C(=O)/C1=C\C=C/c1ccccc1	Calb FLC inconclusive (no result: CSC inhib, Beta cell apopt, PfHsp90 yeast 2)
CSCCC1NC(=O)N(CC(=O)N2CCc3ccccc3C2)C1=O (stereo not given)	none (no result: CSC inhib, Calb FLC)
CCOC(=O)/C(C#N)=C1\SS/C(=C(/C#N)C(=O)OCC)S1	none (no result: Shn3 3UTR inh, PfHsp90 yeast 2)
CC1C(=O)N2CCCc3cc(NC(=O)COc4ccc(Cl)cc4)cc1c32 (stereo not given)	none (no result: PfHsp90 yeast 2)
Cc1nnc(SCC(=O)Nc2nccs2)n1C(C)C	none (no result: Beta cell apopt)
O=S(=O)(Nc1ccc(-n2cccc2)cc1)c1ccc(Cl)c(Cl)c1	CSC inhib 84
COc1cc(OC)cc(C(=O)OC/C(O)=C(\C#N)c2nc3ccccc3[nH]2)c1	Beta cell apopt 101
COCCCNC1=C(Cl)C(=O)c2ccccc2C1=O	none (no result: CSC inhib, Beta cell apopt, Shn3 3UTR inh)
CC[C@@]1(O)C(=O)OCc2c1cc1n(c2=O)Cc2cc3c(CN(C)C)c(O)ccc3nc2-1	CSC inhib 104 (no result: Calb FLC)
COc1cccc(C(=O)Nc2nnc(-c3ccc(Cl)cc3)o2)c1	none
O=C(O)c1ccc(Cl)c(S(=O)(=O)N(Cc2ccccc2)c2ccc(F)cc2)c1	CSC inhib 96
COc1ccc(C(=O)NNC(=S)NC(=O)c2cccc([N+](=O)[O-])c2)cc1	Calb FLC 81 (no result: Shn3 3UTR inh)
Cn1ccs/c1=N\C(=O)Nc1cccc(C(F)(F)F)c1	none
CC(OC(=O)CCCC(=O)Nc1ccc(F)cc1)C(=O)c1ccccc1 (stereo not given)	none
O=C(Nc1nc(-c2ccccc2)cs1)c1ccccc1NS(=O)(=O)c1ccc(F)cc1	CSC inhib 121, Beta cell apopt 90, PfHsp90 yeast 2 103
C[C@@H]1CN([C@H](C)CO)C(=O)CCCn2nncc2CO[C@@H]1CN(C)C(=O)Nc1ccc2c(c1)OCO2	none (no result: CSC inhib, Calb FLC, Beta cell apopt, PfHsp90 yeast 2)
O=C(NNc1ccnc2cc(Cl)ccc12)C1CCCCC1	Beta cell apopt 127
O=C(CCCCCN1C(=O)c2cccc3cccc(c23)C1=O)N1CCOCC1	Calb FLC 107.5 (no result: PfHsp90 yeast 2)
COc1cccc(/C=N/Nc2nccnc2Cl)c1O	Calb FLC 106, Shn3 3UTR inh 86 (no result: CSC inhib, Beta cell apopt)
O=C(NCCCNC(=O)c1cccnc1)c1ccc(Cl)cc1	none (no result: Beta cell apopt)
O=C1C(=C(I)I)c2ccccc2-c2ccccc21	Shn3 3UTR inh 98, PfHsp90 yeast 2 106 (no result: CSC inhib, Calb FLC, Beta cell apopt)
O=C(/C=C/c1ccco1)NC(=S)Nc1ccc(N2CCOCC2)c(Cl)c1	none
CCN1CCN(C2=C(NS(=O)(=O)c3ccc(NC(C)=O)cc3)C(=O)c3ccccc3C2=O)CC1	none
CC1=C(CC(=O)c2ccc(Cl)cc2)C(=O)c2ccccc2C1=O	Beta cell apopt 99
Nc1ccc(C(=O)N/N=C\c2cc(N=Nc3cccc4ccccc34)ccc2O)cc1	CSC inhib 98.1, Shn3 3UTR inh 89.1
S=C(Nc1ccc(Cl)cc1)c1nc2ccccc2s1	none (no result: Beta cell apopt, PfHsp90 yeast 2)
Cc1ccc(S(=O)(=O)N2CCOCC2)cc1C(=O)Nc1nc(-c2ccccn2)cs1	Beta cell apopt 76 (no result: Calb FLC)
COc1ccc(OC)c(NC(=O)c2nc(S(=O)(=O)Cc3ccccc3)ncc2Cl)c1	CSC inhib 106, Beta cell apopt 80, Shn3 3UTR inh 97, PfHsp90 yeast 2 100
Cc1ccc(N2NC3(CCN(C(N)=O)CC3)NC2=O)cc1	Calb FLC 106 (no result: Shn3 3UTR inh, PfHsp90 yeast 2)
COc1cccc(N2CCc3c(C)nc4ccc(Cl)cc4c32)c1	none
COc1ccc(C(=O)On2c(-c3ccc(Br)cc3)nc3ccccc3c2=O)cc1	Calb FLC 104
CCN(Cc1ccccc1)c1ccc(/C=N/N=C(N)N)cc1	CSC inhib 102 (no result: Beta cell apopt)
O=C1NN(c2cccc(Br)c2)C(=O)/C1=C\c1ccc(O)cc1	CSC inhib 108.2
CCC(OC(=O)c1ccc(S(C)(=O)=O)c([N+](=O)[O-])c1)C(=O)NC1C2CC3CC(C2)CC1C3 (stereo not given)	Shn3 3UTR inh 96.1 (no result: CSC inhib, Calb FLC, Beta cell apopt, PfHsp90 yeast 2)
